In all, about 1,100 compounds went through this assay and about 860 (78%) were called active. Inconclusive results (about 19%) are left out. Calls follow the shape of the dose curve; as a rule, active = well fitted activation curve with a large enough effect; inconclusive = small, poorly fitted or top-dose-only effect; inactive = flat fitted curve, though single readings scatter. So high a share suggests a set chosen from earlier hits. The list shows a part of the results.
Potency is read from the fitted curve at half-maximal effect.

This assay is described as follows: qHTS of Nrf2 Activators: Hit Validation in Primary Assay. Also: nearly all actives have a fitted effect of over 70% in size. The settings on record: Nrf2/ARE reporter cell assay; Potency: activation; series mostly up to 46.1 µM. The procedure, abridged: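 AREc32 cells stably carrying an ARE-driven firefly luciferase, plated overnight, then exposed 24 h at 37 °C to compounds at several concentrations. ARE activation read as luminescence with Steady-Glo after 30 min at room temperature.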
(Quantitative high-throughput screening tests each substance at several concentrations.)
In the case of `Nc1ccccc1N1C(=O)c2cccc3cccc(c23)C1=O`, the Potency is 16.4 µM (active).
On to `N#Cc1nc(-c2ccco2)oc1N1CCCC1`, for which the Potency was 2.31 µM (active).
The value for `COC(=O)c1cc2c(s1)-c1cc(F)ccc1OC2` was 9.2 µM (active); that for `O=c1cc(-c2ccco2)nc(SCc2cccc(Cl)c2)[nH]1` was 1.16 µM (active).
Then `Cc1cc(C)c(C#N)c(OCC(=O)c2ccc(Br)cc2)n1`, with 4.61 µM (active).
Regarding `CC(=O)Nc1ccc2nc(NC(=O)c3ccco3)sc2c1`, the Potency was 4.11 µM (active).
The value for `CCOc1ccccc1NS(=O)(=O)c1c(C(=O)OC)sc2cccc(F)c12` was 14.6 µM (active).
The value for `Oc1ccc(NCc2cccc(OCc3ccc(F)cc3)c2)cc1` was “inactive”; that for `Cc1ccnc(SCC(=O)c2ccc(Br)cc2)c1C#N` was 2.31 µM (active).
The value for `CCSc1ncc(Cl)c(C(=O)Nc2ccccc2)n1` was 4.61 µM (active); that for `COc1ccc(OC)c(NC(=O)C(C#N)=Cc2ccco2)c1` was 6.51 µM (active).
With `Cc1nc2ccccc2c(=O)n1NCc1cc(Br)cs1`, the Potency is 2.59 µM (active).
The value for `O=C(c1ccco1)c1cn(CC(=O)N2CCCc3ccccc32)c2ccccc12` was “inactive”.
As to `CCNc1ccc(-c2nc(-c3ccco3)no2)cc1[N+](=O)[O-]`, the Potency was 1.46 µM (active).
On to `CCCNc1ccc(-c2nc(-c3ccco3)no2)cc1[N+](=O)[O-]`, for which the Potency was 2.31 µM (active).
On to `Cc1cccc2c(=O)n(C(=O)c3ccccc3)c(N)nc12`, for which the Potency was 1.03 µM (active).
Then `FC(F)(F)c1cc(-c2cccs2)nc2cc(-c3cccs3)nn12`, with 2.91 µM (active); and `Cc1ccc(S(=O)(=O)c2nc(S(C)(=O)=O)sc2N2CCC(C)CC2)cc1`, with 20.6 µM (active); and `CC(=NNC(=O)CSc1nc2ccccc2o1)c1ccco1`, with 7.31 µM (active).
For the compound `O=C(/C=C/c1ccc2c(c1)OCO2)c1ccc(O)cc1O`, the Potency was 14.6 µM (active).
Then `O=C(Nc1nccs1)c1cc(-c2ccco2)nc2ccccc12`, with 8.2 µM (active).
As for `O=c1[nH]c(O)c(/C=C2\C=Nc3ccccc32)[nH]1`, the Potency was 14.6 µM (active).
Then `Cc1ccc(Sc2cnn(-c3ccccc3)c(=O)c2Cl)cc1`, with “inactive”; and `O=C(Nc1nnc(-c2cccs2)s1)c1cccc(F)c1`, with 2.31 µM (active).
The value for `O=C(Nc1ccccc1F)c1ccc(-c2cccc([N+](=O)[O-])c2)o1` was 2.31 µM (active); that for `COC(=O)C1=C(C)NC(=O)/C1=C\c1ccco1` was 3.66 µM (active).
Then `CS(=O)(=O)c1nc(S(=O)(=O)c2ccc(Cl)cc2)c(N2CCN(CCO)CC2)s1`, with 8.2 µM (active).
For `C/C(=N\NC(=O)COc1ccccc1[N+](=O)[O-])c1cccs1`, the Potency was 6.51 µM (active).
As to `CCCc1cc(C(N)=O)c(NC(=O)c2ccco2)s1`, the Potency is 4.61 µM (active).
Then `c1ccc2c(c1)nnn2-c1ncnc2sccc12`, with 13 µM (active); and `Cc1ccc(Cc2c(-c3ccco3)nc3c(C)cc(Br)cn23)cc1`, with 20.6 µM (active); and `O=C(Nc1ccc2ccccc2c1)c1ccc(Br)o1`, with 2.91 µM (active).
Take `Cc1nc([N+](=O)[O-])c(Br)n1Cc1ccccc1`: the Potency was 20.6 µM (active).
For `O=[N+]([O-])c1cccc(-c2nnc(-c3ccccc3)o2)c1`, the Potency is 7.31 µM (active).
Then `Cc1cc(-c2cccs2)nc(-n2cccc2)n1`, with 5.17 µM (active); and `Cc1ccc(C(=O)/C=C/c2ccc(-c3ccccc3[N+](=O)[O-])o2)cc1`, with 2.06 µM (active).
Then `O=c1nc2c(O)cccn2c2c1c(=O)[nH]c1ccccc12`, with 2.31 µM (active); and `Cc1cc(C)n(S(=O)(=O)/C=C/c2ccccc2)n1`, with 4.61 µM (active); and `O=c1cc(/C=C/c2ccccc2)oc2ccccc12`, with 2.31 µM (active).
In the case of `COC(=O)c1ccccc1NC(=O)c1cc(-c2ccco2)on1`, the Potency was 3.26 µM (active).
The value for `c1ccc(-c2cnc(-c3ccccc3)nn2)cc1` was 13 µM (active).
The value for `CC(C)(C)SCCNC(=O)/C=C/c1cccc([N+](=O)[O-])c1` was “inactive”; that for `O=C1C(=Cc2ccco2)CCCC1=Cc1ccco1` was 3.26 µM (active); that for `COc1c(C(=O)Nc2nnc(C3CC3)s2)csc1Cl` was 8.2 µM (active).
For `O=C(Nc1nc2c(ccc3ccccc32)s1)c1ccco1`, the Potency is 1.16 µM (active).
The value for `c1ccc(N/N=C2\CCCc3ccccc32)nc1` was 14.6 µM (active); that for `COC(=O)C1=C(C)N(C)C(=O)/C1=C\c1ccco1` was 2.06 µM (active); that for `Cc1cc(C(=O)Nc2cc(Br)ccc2O)on1` was 13 µM (active).
Then `Cc1c(C(=O)NCc2ccco2)oc2c(Cl)cccc12`, with 1.46 µM (active).
Then `Brc1ccc(C2=CC(c3ccco3)n3nnnc3N2)cc1` (stereo not given), with 9.2 µM (active).
`N/C(=N\OC(=O)c1ccccc1Cl)c1ccncc1`: the Potency was 9.2 µM (active).
With `CC(C)N(C(=O)COC(=O)c1ccccc1C(=O)c1ccc(Cl)c([N+](=O)[O-])c1)C(C)C`, the Potency is 18.4 µM (active).
The value for `Cc1ccc(-c2nc(NCc3ccco3)c3ccccc3n2)cc1` was 6.51 µM (active); that for `COc1cccc(C(=O)Nc2cc(C)c3c(=O)oc4ccccc4c3n2)c1` was 2.06 µM (active).
Turning to `O=Cc1c(Sc2ccccn2)nc2ccccn2c1=O`, the Potency was 20.6 µM (active).
The value for `c1ccc(-c2nnc(-c3ccccc3)o2)cc1` was 6.51 µM (active); that for `O=C1CSC(=S)N1Cc1cccnc1` was 10.3 µM (active); that for `COC(=O)c1ccc2nc(-c3cccc(Cl)c3)c(Cc3ccccc3OC)n2c1` was 2.91 µM (active).
Regarding `COc1cccc(NC(=O)c2nc(SC)ncc2Cl)c1`, the Potency was 2.91 µM (active).
The value for `C/C(=N\Nc1ccccn1)c1cccs1` was 14.6 µM (active).
The value for `O=C(/C=C/c1ccc(-c2ccccc2[N+](=O)[O-])o1)c1ccccc1` was 3.66 µM (active); that for `O=C(/C=C/c1ccco1)Nc1ccc2nn(-c3ccccc3)nc2c1` was 7.31 µM (active); that for `O=C(Nc1ccccc1C(=O)N/N=C/c1ccco1)c1ccccc1` was 2.31 µM (active).
Then `O=C1/C(=C/c2ccccc2O)SC(=S)N1Cc1cccnc1`, with 4.61 µM (active); and `COc1ccc(C(C#N)=C2C=CC(=NO)C=C2)cc1`, with 1.3 µM (active).
